Source: PubChem
HT1080 IDH1KD tx = toxicity to HT-1080 IDH1 knockdown cells (counter line). HT-1080 IDH1 knockdown viability, ATP luminescence, 48 h. hit rate 2% among 360,000. AID 686971. Potency, µM (doses to about 46.1 µM), without a hit: at the highest dose activity, negative = toxicity, usual class: cytotoxic;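 note: potency is the fitted concentration of half-maximal effect; 0% = DMSO wells and -100% = cell-free medium wells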
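After a 2 h attachment period, IDH1KD HT-1080 cells took pin-transferred compound for 48 h at 37 °C; ATP-based luminescence after 10 min room-temperature reagent incubation reported viability.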
KB-V1 cytotox = kills drug-selected multidrug resistant KB-V1 cells; KB-V1 MDR cells viability, CellTiter-Glo, 72 h; hit rate 3.4% among 400,000; Potency, µM (titrated, usually from 46.1 µM), actives largely listed as cytotoxic; AID 1347076; note: potency is the fitted concentration of half-maximal effect; nearly all actives have a fitted effect of over 60% in size
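Readout: CellTiter-Glo luminescence, 10 min after addition. Cells: KB-V1 MDR subline, 72 h at 37 degrees C with compound. Analysis: corrected, normalized data fitted to concentration-effect curves.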
IL-1B inflam inh = inhibitors of inflammasome signaling (IL-1 beta secretion). THP-1 LPS/ATP IL-1B secretion, AlphaLISA, 16 h; stronger effect = lower value. activity change, % at 57.5 µM. hit rate 4.7% among 360,000; in the data active = activity change below about -50%; inconclusive = mostly about -30% to -49%
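Secreted IL-1B measured by AlphaLISA bead assay after 16 h compound exposure of THP-1 cells; compounds (final up to 57.5 uM) added 1 h before LPS (250 ng/mL) and ATP (1.25 mM) stimulation; lower signal means less secretion.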
KB-3-1 cytotox = kills parental KB-3-1 adenocarcinoma cells; KB-3-1 viability, CellTiter-Glo ATP luminescence, 72 h; AID 1347075; hit rate 1.4% among 400,000; Potency, µM (doses to about 46.1 µM), most hits filed as cytotoxic; note: potency is the fitted concentration of half-maximal effect; nearly all actives have a fitted effect of over 60% in size
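Luminescent ATP read-out (CellTiter-Glo) measures survival of drug-naive KB-3-1 cells after 72 h compound exposure at 37 °C. Titration series was screened from lowest to highest concentration, with DMSO vehicle plates as background controls.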
HT1080NT lethal = kills 2HG-producing HT-1080-NT fibrosarcoma cells. HT-1080-NT fibrosarcoma viability, CellTiter-Glo ATP luminescence, 48 h. Potency, µM (top dose mostly 46.1 µM), inactives show at the highest dose activity, negative = less viability, hits mostly cytotoxic. hit rate 1.6% among 360,000. AID 686970;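 note: NT is the 2HG producing partner of a matched IDH1 knockdown line; potency is the fitted concentration of half-maximal effect; 0% = DMSO-treated cells and -100% = media-only wells without cells; nearly all actives have a fitted effect of over 55% in size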
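Viability of the 2HG-overproducing fibrosarcoma line after 48 hours of compound exposure at 37 degrees C was determined by luminescence with CellTiter-Glo, and concentration-effect curves were then fitted and categorized.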
* = called active by the depositor; i = inactive; ? = inconclusive; nt = no result shown; ! = not active in a repeat; [ ] = remark or other dose. The list is not random: actives were taken first. Their share in the collection is about 8.8%. Unless noted, calls come from the whole dose curve; as a rule, active = well fitted curve in the direction sought with a large enough effect; inconclusive = small, poorly fitted or top-dose-only effect, or another doubt; inactive = no such curve, though single readings can be large; an effect the other way counts as inactive or inconclusive. Unless noted, % is set by controls: 0 for no effect and ±100 for the full control effect.

SMILES	HT1080 IDH1KD tx	KB-V1 cytotox	IL-1B inflam inh	KB-3-1 cytotox	HT1080NT lethal
O=C(Nc1ccc2c(c1)OCO2)c1cccn(Cc2cccc(F)c2)c1=O	nt	i	nt	i	nt
CNP(=O)(Oc1ccccc1)OC12CC3CC(CC(C3)C1)C2 (stereo not drawn)	-2.9%	i	0.2	i	-2.7%
Cn1cc(C(=O)OCC(=O)NC2(C#N)CCCCC2)c2ccccc21	1.8%	i	-15.9	i	12.9%
Cc1ccc2nc(-c3ccncc3)cc(C(=O)N3CCC4(CC3)OCCO4)c2c1	-6.0%[9.24 µM]	i	-6.2	i	-6.5%
O=C(COc1ccc(Cl)cc1)N(c1ccccc1Cl)C1CN2CCC1CC2 (stereo not drawn)	16.4µM*	?	-75.0*	?	?
CCOc1cc2c(cc1OCC)-n1cccc1C(c1ccc(OC)cc1)NC2 (stereo not drawn)	-5.9%	i	-63.0*	i	-18.2%
Brc1ccc(-[n+]2c(-c3ccccc3)cc(-c3ccccc3)cc2-c2ccccc2)cc1	13µM*	i	-82.8*	?	16.4µM*
C[C@]12CC[C@H](O)C[C@H]1CC[C@@H]1[C@@H]2CC[C@]2(C)[C@@H](C3=CC(=O)OC3)CC[C@]12O	0.259µM*	1.46µM*	?	1.64µM*	0.517µM*
CCP(=S)(CC)c1ccc(N(C)C)cc1	15.1%	i	17.4	i	-2.5%
Cc1cccc(NP(C)(=O)c2nc3c(s2)CCCC3)c1 (stereo not drawn)	?	i	13.2	i	15.5%
C=CCn1c(O)c(C(CC)=NCc2cc(OC)cc(OC)c2)c(=O)[nH]c1=O	23.1µM*	?	75.8	?	23.1µM*
Cc1ccc(-c2cc(-c3ccccc3)cc(-c3ccccc3)[n+]2-c2ccc(C(=O)O)cc2)cc1	9.5%	i	15.8	i	13.6%
O=C(O)Cn1cc(/C=C2\C(=O)NC(=O)N(c3ccc(Cl)cc3)C2=O)c2ccccc21	0.0%	?	38.7	i	-0.4%
CCOC(=O)[C@]12Cc3cc(OC)ccc3[C@H]1N(CC(=O)OC)C(=O)c1cc(OC)ccc12	?	?	-56.9*	4.61µM*	?
C=CCn1cc(C=C2C(=O)NC(=O)NC2=O)c2ccccc21	-5.2%	i	-11.8	i	-11.4%
COc1cc2cc(C(=O)N3CC(COS(C)(=O)=O)c4ccc(O)cc43)[nH]c2c(OC)c1OC (stereo not drawn)	0.13µM*	0.0092µM*	-99.2*	?	2.91µM*
CCCCn1c(O)c(C(=O)/C=C/c2ccc3c(c2)OCO3)c(=O)[nH]c1=O	-1.8%	?	-73.2*	?	-2.8%
Cc1ccc2c(c1)C1CN(C)CCC1N2C(=O)CCCN1C(=O)c2cccc3cccc(c23)C1=O (stereo not drawn)	?	i	-13.6	i	nt
Clc1ccc(CSC(Cn2ccnc2)c2ccc(Cl)cc2Cl)cc1 (stereo not drawn)	?	?	-9.8	i	?
CCOC(=O)[C@]12Cc3cc(OC)ccc3[C@H]1N(C)C(=O)c1cc(OC)ccc12	?	?	nt	3.66µM*	?
N#CC(C#N)=Cc1ccc(C=C(C#N)C#N)cc1	23.1µM*	?	-82.8*	?	?
CC(C)(O)/C=C/C(=O)C(C)(O)C1C(O)CC2(C)C3CC=C4C(C=C(O)C(=O)C4(C)C)C3(C)C(=O)CC12C (stereo not drawn)	0.146µM*	0.92µM*	-102.6*	0.184µM*	0.651µM*
CCN(CC)C(=O)Cn1cc(/C=C2\C(=O)NC(=O)N(c3ccccc3F)C2=O)c2ccccc21	?	?	-94.4*	i	?
O=C1Nc2ccc(Br)cc2C(c2ccc(Cl)cc2)=NC1O (stereo not drawn)	6.6%	i	-4.2	i	-0.9%
CCCCn1c(O)c(C(CC)=NCc2ccc3c(c2)OCO3)c(=O)[nH]c1=O	-26.9%	?	-21.8	i	-16.1%
SMILES	HT1080 IDH1KD tx	KB-V1 cytotox	IL-1B inflam inh	KB-3-1 cytotox	HT1080NT lethal
COC1C(O)C(C)OC(OC2CCC3(C)C(CCC4C3C(O)CC3(C)C(C5=CC(=O)OC5)CCC43O)C2)C1O (stereo not drawn)	0.82µM*	0.184µM*	0.0	0.206µM*	1.46µM*
Clc1ccccc1CNC1CN2CCC1CC2 (stereo not drawn)	6.9%	i	-3.3	i	-1.6%
COc1cccc(C(=O)C2CN(C)CC2c2ccc(Cl)cc2)c1 (stereo not drawn)	-22.0%	?	-58.9*	?	-2.3%
COc1ccc(C)cc1NC(=O)N(Cc1ccc2c(c1)OCO2)C1CCN(Cc2ccccc2)CC1	nt	i	nt	i	nt
N#Cc1cc2c(nc1SCC(=O)Nc1cccc(F)c1)C1CCN2CC1	nt	10.3µM*	nt	?	nt
COC(=O)C1=C(c2ccccc2OCc2ccccc2)C[C@@H]2CC[C@H]1N2C(=O)NCc1ccc(C(C)(C)C)cc1	-9.0%	i	-21.3	?	-18.0%
COC(=O)c1cccc(N=Cc2c(O)n(Cc3ccc(F)cc3)c(=O)[nH]c2=O)c1	20.1%	?	18.8	?	15.0%
Cc1ccccc1-n1nc(C)c2c1NC(=O)CSC2c1ccc(N(C)C)cc1 (stereo not drawn)	nt	i	nt	i	nt
O=C(Nc1ccon1)c1cccn(Cc2cccc([N+](=O)[O-])c2)c1=O	nt	i	nt	i	nt
NC(N)=N/N=C/c1ccc(N(c2ccccc2)c2ccccc2)cc1	?	i	-54.8*	i	?
CCOC(=O)c1ccc(NC(=O)c2sc3nc4c(cc3c2N)N2CCC4CC2)cc1	nt	i	nt	i	nt
CCOC(=O)c1ccc(NC(=O)c2c(O)[nH]c(=O)[nH]c2=O)cc1	-0.2%	i	9.8	i	1.2%
C/C(=C\c1ccc(N(C)C)cc1)[N+](=O)[O-]	6.31µM*	?	-106.6*	?	11.2µM*
CCOc1cc(CNCCc2c[nH]c3ccccc23)cc(Cl)c1OC	20.6µM*	?	-102.7*	?	18.4µM*
COc1ccc(Oc2cc(NC(=O)c3nn(C)cc3[N+](=O)[O-])cc([N+](=O)[O-])c2)cc1	5.17µM*	?	-96.2*	20.6µM*	18.4µM*
CNC(=O)Oc1ccc(N(C)C)cc1C(C)C	-1.8%	i	0.0	i	2.0%
COc1ccc([C@@H](O)[C@@H](N)c2ccccc2)cc1	15.2%	i	22.9	i	11.0%
CC(=O)c1ccc(NC(=O)c2sc3nc4c(cc3c2N)N2CCC4CC2)cc1	nt	23.1µM*	nt	?	nt
COc1cc([N+](=O)[O-])cc([N+](=O)[O-])c1N	nt	i	nt	i	nt
c1ccc(CNC2CCCCCCC2)cc1 (tested in a mixture with another compound)	-7.4%	23.1µM*	-73.7*	i	-7.1%
C=C(C=O)CC1CC(O)[C@]2(C)OC3C[C@@H]4OC5C[C@]6(C)O[C@]7(C)CCC8OC9C[C@]%10(C)OC(/C(C)=C\CO)C(O)CC%10OC9CC(C)C8OC7CC6O[C@]5(C)C/C=C\C4OC3CC2O1 (stereo partly drawn)	15.8%	i	-2.4	i	3.1%
